# Measured values published in PubChem BioAssay AID686979 (National Center for Advancing Translational Sciences (NCATS), 2013).
# Hit rate of the full screen: of about 420,000 compounds, about 50,000 (12%) were called active. Entries that show only a call come without a potency. Not shown: some 26% with an inconclusive outcome. This is one part of a sample in which actives are shown more often than they occur. Calls follow the shape of the dose curve; as a rule, active = well fitted inhibition curve with a large enough effect; inconclusive = small, poorly fitted or top-dose-only effect; inactive = flat fitted curve, though single readings scatter.
# Assay: qHTS for Inhibitors of human tyrosyl-DNA phosphodiesterase 1 (TDP1): qHTS in cells in presence of CPT; also: nearly all actives have a fitted effect of over 55% in size
# Conditions: chicken DT40 Tdp1-/-;hTDP1 cells + 20 nM CPT, ATP luminescence, 48 h; series mostly up to 46.2 µM
# Outline: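 Chicken DT40 Tdp1-/- cells complemented with human TDP1, 400 cells/well, exposed to compounds plus 20 nM camptothecin for at least 48 h at 37 C; viability read as ATP content by CellTiter-Glo luminescence.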
# Potency is read from the fitted curve at half-maximal effect.
row,SMILES,Potency
1,O=C(Nc1c(-c2ccc(F)cc2)nc2ccccn12)c1cccc(F)c1,20.6 µM (active)
2,CCC(C(=O)OC)n1cnc2c(oc3ccccc32)c1=O (stereo not drawn),inactive
3,O=c1c2c3c(sc2n(CCN2CCCC2)c(=O)n1Cc1ccccc1)CCCCC3,13 µM (active)
4,Cc1cccc(NC(=O)C(C)SCc2ccccc2)c1 (stereo not drawn),inactive
5,FC(F)(F)Oc1ccccc1C(c1nnnn1C1CCCCC1)N1CCN(C/C=C/c2ccccc2)CC1 (stereo not drawn),18.4 µM (active)
6,O=C(CCNS(=O)(=O)c1ccccc1C(F)(F)F)NCc1ccc2c(c1)OCO2,inactive
7,CC(CCN1CCN=C1N(C)C)c1ccccc1 (stereo not drawn),inactive
8,CC(C)CNC(=S)NNC(=O)c1nn(C)cc1Cl,inactive
9,COc1ccc(OC)c(Nc2nc3ccccc3n3cnnc23)c1,4.11 µM (active)
10,O=C1CC(c2ccccc2)C(=O)N2C(=O)CC(c3ccccc3)C(=O)N12 (stereo not drawn),inactive
11,Cc1c(Cl)cnc(NC(=O)COC(=O)C2CCCC2)c1Cl,inactive
12,CC(=O)c1ccc(OCCN2CCOCC2)cc1,inactive
13,CCN(CC)CCn1c2c(c(SCC(=O)Nc3ccc(C(C)C)cc3)nc1=O)CCC2,inactive
14,CC(=O)Nc1ccc(C(=O)Nc2cc(S(=O)(=O)N3CCOCC3)ccc2N2CCOCC2)cc1,inactive
15,CN(C)C(=O)c1ccc2c(c1)C1C3CCC(C3)C1C(c1ccccc1)N2 (stereo not drawn),16.4 µM (active)
16,COC(=O)C(C)NC(=O)COc1ccc2ccccc2c1 (stereo not drawn),inactive
17,Cc1ccc(N=Nc2c(C)[nH]n(-c3ccccc3)c2=O)cc1,inactive
18,Cc1cccc(N2CCN(C3=C(c4ccccc4)C(=O)c4ccccc43)CC2)c1C,7.31 µM (active)
19,COc1ccccc1N1CC(C(=O)Nc2ccc(S(=O)(=O)N3CCOCC3)cc2)CC1=O (stereo not drawn),inactive
20,COc1ccc(NC(=O)NCCN2CCN(c3ccc(C)cc3)CC2)c(Cl)c1,inactive
21,CCOC(=O)C1CCN(C(=O)C2CCCN(S(=O)(=O)c3ccc(OC)c(Cl)c3)C2)CC1 (stereo not drawn),16.4 µM (active)
22,O=C(NCCc1ccccc1)Oc1ccc(Cl)cc1,inactive
23,COCC(=O)Nc1c(I)c(C(=O)NCC(O)CO)c(I)c(C(=O)N(C)CC(O)CO)c1I (stereo not drawn),inactive
24,CN(C)S(=O)(=O)c1cc(C(=O)Nc2ccn(C)n2)c(Cl)cc1Cl,inactive
25,COc1ccc(N2CCN(C(=O)c3cn(C)c4ccc(S(=O)(=O)N5CCOCC5)cc4c3=O)CC2)cc1,inactive

row,SMILES,Potency
1,COc1ccc2cc(C(=O)NCC3CCCO3)[nH]c2c1 (stereo not drawn),inactive
2,C[C@@H]1CC2=C(C(=O)OC(C)(C)O2)[C@@H](C2CC2)O1,inactive
3,N/C(=N/O)c1cccn1Cc1ccccc1[N+](=O)[O-],inactive
4,COc1ccccc1C(=O)NC(CCSC)C(=O)NNC(=O)c1csc(N2CCOCC2)n1 (stereo not drawn),inactive
5,O=C(CSc1nc2nccnc2c(=O)n1CCc1c[nH]c2ccccc12)Nc1ccccc1F,10.3 µM (active)
6,COC(=O)CNC(=O)c1ccccc1[N+](=O)[O-],inactive
7,CCCCNC(=O)C1(O)c2ccccc2NC(=O)N1c1ccc(Cl)cc1 (stereo not drawn),inactive
8,CCN1CCc2nc3sc(C(=O)Nc4ccccc4OC(F)(F)F)c(N)c3cc2C1,16.4 µM (active)
9,C=O,inactive
10,CCCCn1c(N)c(N(CC(C)C)C(=O)c2cccc(S(=O)(=O)N3CC(C)OC(C)C3)c2)c(=O)[nH]c1=O (stereo not drawn),inactive
11,Cc1ccc(F)cc1NC(=O)c1cccc(N(C)C)c1,inactive
12,O=C(Nc1ccc(Cl)cc1)Nc1ccc(C(=O)N2CCOCC2)cc1,inactive
13,CCc1nccn1S(=O)(=O)c1cccc([N+](=O)[O-])c1,inactive
14,COC1=CCC2([N+](=O)[O-])CN(CC(=O)O)CC1([N+](=O)[O-])C2 (stereo not drawn),inactive
15,O=C(CSC(=S)N1CCOCC1)c1cc(Br)cc(Br)c1O,inactive
16,COC(=O)c1ccc(NC(=O)CSc2nnc(C3CC3)n2C)cc1,inactive
17,OCC(O)CN(c1ccccc1)c1ccccc1 (stereo not drawn),inactive
18,O=C(O)c1ccccc1/C=N/Nc1ccc(S(=O)(=O)Nc2ccc(Cl)cc2)cc1[N+](=O)[O-],inactive
19,Cc1cccc(C(=O)Nc2ccc(C(=O)/C=C/c3cccs3)cc2)c1,16.4 µM (active)
20,COC(=O)c1cc(NC(=O)Cc2ccccc2[N+](=O)[O-])ccc1Cl,inactive
21,FC(F)(F)c1cc(-c2ccco2)nc(N2CCOCC2)n1,inactive
22,COCCNc1nc(-c2ccccc2)nc2c1oc1ccccc12,inactive
23,NC1=NC(c2cc(F)cc(F)c2)n2c(nc3ccccc32)N1 (stereo not drawn),inactive
24,C/C(=N\NS(=O)(=O)c1ccc(Cl)cc1)c1ccc(NC(=O)c2ccco2)cc1,inactive
25,CCCCN(C=O)c1c(CC)nc2c(OCCC3CCCCC3)cccn12,16.4 µM (active)

row,SMILES,Potency
1,COc1ccc(N2CCN(C(=O)CCNC(=O)c3ccc(Br)cc3)CC2)cc1,inactive
2,CC(=O)c1cccc(NC(=S)N2CCCC2)c1,inactive
3,Cc1cc(C)cc(NC(=O)C2CCN(c3nc(C)cc(C)n3)CC2)c1,inactive
4,CC(C)CN(C(=O)c1cccc(S(=O)(=O)N2CCCCC2)c1)C1CCS(=O)(=O)C1 (stereo not drawn),inactive
5,CS/C(=C\[N+](=O)[O-])Nc1ccc(C)cc1,inactive
6,COC(=O)C[n+]1cccc2ccccc21,inactive
7,Cc1c(NC(=O)C(C)Oc2cccc(Cl)c2)c(=O)n(-c2ccccc2)n1C (stereo not drawn),inactive
8,COc1ccccc1CSc1nc2ccccc2[nH]1,inactive
9,Cc1ccc(Cn2c(C)c3cnn(CC(=O)NCCN4CCOCC4)c(=O)c3c2C)cc1,inactive
10,CCCn1nc(NS(=O)(=O)c2ccccc2)c2cc3cc(C)ccc3nc21,inactive
11,CC1Cc2ccccc2N1S(=O)(=O)c1c(N)n(C)c(=O)n(C)c1=O (stereo not drawn),inactive
12,Cc1nn(C)cc1/C=C1\CCC/C(=C\c2cn(C)nc2C)C1=O,15.8 µM (active)
13,COc1ccc(C(CC(=O)N2CCN(c3ccccc3)CC2)c2c(O)cc(OC)cc2OC)cc1 (stereo not drawn),inactive
14,CC(=O)NCC(=O)N(C)C(C(=O)Nc1ccc2c(c1)OCCO2)c1ccccc1 (stereo not drawn),inactive
15,CCCS(=O)(=O)c1ncc(Cl)c(C(=O)Nc2scc(-c3ccccc3)c2C(=O)OCC)n1,2.31 µM (active)
16,CN(C)CCCNC(=S)N1CCC(c2nc3ccccc3[nH]2)CC1,inactive
17,CC1(C)CC(=O)C=C(c2ccccc2CO)C1=O,inactive
18,O=S(=O)(c1ccc(F)cc1)n1ccc(-c2cnc(-c3ccccc3)s2)n1,inactive
19,Brc1nc2ncnc(NCc3ccco3)c2[nH]1,inactive
20,Cc1sc2nc(-c3ccccc3F)oc(=O)c2c1C,inactive
21,CCOc1ccc(N(CC(=O)NCCc2ccc(F)cc2)S(=O)(=O)c2ccccc2)cc1,20.6 µM (active)
22,CCOc1cc(/C=C2/C(=N)N3OC(C)=CC3=NC2=O)ccc1OC,inactive
23,C/C(=N\Nc1nc(N2CCOCC2)nc(N2CCOCC2)n1)c1ccc([N+](=O)[O-])cc1,inactive
24,CCCCC(CCCC)c1ccc(C=Nc2ccc(/C=C/c3ccnc4ccccc34)cc2)cc1,17.8 µM (active)
25,CCOC(=O)/C=c1\s/c(=C\c2ccc(C#N)cc2)c(=O)n1CC(=O)Nc1cccc(C)c1C,1.3 µM (active)

row,SMILES,Potency
1,COC(=O)c1sc(NC(=O)c2ccc(OC)cc2OC)nc1C,inactive
2,c1ccc2c(CNn3cnnc3)cccc2c1,inactive
3,Cc1ccc(S(=O)(=O)N(C)C2(C)CCS(=O)(=O)C2)cc1 (stereo not drawn),inactive
4,C=CCOc1ccc(/C=C/C(=O)OCC(=O)NC(C)c2ccc(F)cc2)cc1 (stereo not drawn),inactive
5,O=C(c1cc(C(=O)N2CCN(c3ccc(F)cc3)CC2)cc([N+](=O)[O-])c1)N1CCN(c2ccc(F)cc2)CC1,8.2 µM (active)
6,Cc1cc(C)c2c(n1)sc1c(=O)n(-c3ccccc3)c(=O)[nH]c12,inactive
7,CSc1ccc(Cl)c(C(=O)OCC(=O)N2CCNC2=O)c1,inactive
8,Cc1ccc(C)c(S(=O)(=O)c2nnn3c2nc(N2CCOCC2)c2sccc23)c1,23.1 µM (active)
9,Nc1nc(CSc2nnnn2-c2ccccc2)nc(Nc2ccccc2)n1,inactive
10,CC(C)c1nc2ccc(C(=O)O)cc2[nH]1,inactive
11,NC(=O)COc1ccccc1C(=O)NC12CC3CC(CC(C3)C1)C2,inactive
12,CC(=O)Nc1ccc(C(=O)CSc2nnc(Cc3ccccc3)o2)cc1,inactive
13,Cc1ccc(S(=O)(=O)n2nc(OC(=O)C(C)(C)C)cc2N)cc1,inactive
14,O=C(Nc1nnc(Cc2ccc(Cl)cc2)s1)c1cccnc1,inactive
15,Cc1ccc(CCNC(=O)c2ccc3c(c2)nc2n3CCC(C)C2)cc1 (stereo not drawn),inactive
16,O=c1onc(-c2c(F)cccc2F)n1-c1ccccc1Cl,inactive
17,Cn1cc(CNC(=O)c2ccc(OC3CCN(Cc4ccccn4)CC3)cc2)cn1,inactive
18,Cc1cccc2c1N(CCOc1ccccc1)C(=O)C2=O,2.06 µM (active)
19,COc1ccc(CNc2nc3c(c(=O)[nH]c(=O)n3C)n2Cc2ccccc2)cc1,inactive
20,COc1cccc(Nc2nc3ccccc3c3nncn23)c1,16.4 µM (active)
21,CCc1ccc(C(=O)C(C)OC(=O)CN2C(=O)NC3(CCCC3)C2=O)cc1 (stereo not drawn),inactive
22,O=C(NN1C(=O)C2C3C=CC(C4CC34)C2C1=O)c1ccc(Cl)cc1 (stereo not drawn),inactive
23,Cc1ccc(SCc2c(C(=O)N/N=C/C3CC=CCC3)nnn2-c2nonc2N)cc1 (stereo not drawn),inactive
